Assay outcomes as filed in PubChem BioAssay.
TRHR enhancer: TRH receptor (human) allosteric enhancement | P34981 | hit rate 0.66% among 360,000 | TRHR cells, fluo-8 calcium fluorescence, EC20 TRH enhancement | enhancement, % at 2 µM; in the data active means enhancement above about 30%
Target sequence (P34981 whole entry, looked up): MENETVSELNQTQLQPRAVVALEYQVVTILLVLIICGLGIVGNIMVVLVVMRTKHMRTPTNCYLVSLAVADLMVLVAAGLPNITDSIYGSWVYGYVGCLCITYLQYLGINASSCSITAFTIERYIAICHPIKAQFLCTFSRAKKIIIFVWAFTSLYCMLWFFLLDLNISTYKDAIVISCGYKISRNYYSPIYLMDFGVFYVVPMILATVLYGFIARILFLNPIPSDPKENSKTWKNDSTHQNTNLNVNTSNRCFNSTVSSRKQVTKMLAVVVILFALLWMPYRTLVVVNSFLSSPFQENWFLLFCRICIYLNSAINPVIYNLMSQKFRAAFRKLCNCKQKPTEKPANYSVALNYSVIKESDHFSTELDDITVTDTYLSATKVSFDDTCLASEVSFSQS
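TRHR-expressing cells loaded with fluo-8 calcium dye were read kinetically (ex 480/em 530) during compound addition, then stimulated with an EC20 of TRH (10 nM final). Enhancement of the Gq-mediated intracellular calcium response was scored.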
TRHR agonist: TRH receptor (human) agonism | P34981 | TRHR cells, calcium flux fluo-8, FDSS agonist mode | activation, % at 2 µM | hit rate 0.18% among 360,000
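Steps: seed TRHR cells overnight; add fluo-8 no-wash Ca dye, RT 30 min–1.5 h; record 10 s baseline; pin-transfer compounds; monitor fluorescence 1 cycle/s for the agonist window. Calcium increases flag candidate agonists.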
D1 antagonist: human D1 dopamine receptor antagonism | hit rate 3.2% among 360,000 | activity change, negative = inhibition, % at 10 µM | P21728 | AID 504652 | HEK293 TREx D1 cells, calcium flux, dopamine EC80; hits give low values; in the data active means activity change below about -30%
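Kinetic fluorescence of a calcium dye serves as the read-out. D1-expressing Hek293 Trex cells, induced overnight at 30 C, are exposed to compound for 180 s before an EC80 dopamine addition, then read 180 s further.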
D1 ag: agonists of human D1 dopamine receptor; P21728; HEK293 T-REx D1 cells, calcium flux, agonist mode; activation, % at 2 µM; hit rate 1% among 360,000; AID 504660
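Agonism was scored from calcium flux recorded over 180 s (1 read/s) after pintool compound addition, following a 10-cycle baseline. Cells were inducible force-coupled HEK293 TREx D1, plated overnight at 30 C and loaded with no-wash calcium dye.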
LDHA block: inhibitors of human lactate dehydrogenase A; AID 1347041; hit rate 0.15% among 480,000; activity change, % (values are at about 110 or 230 µM); purified LDHA, NADH/diaphorase-resazurin fluorescence; hits give low values; in the data active means activity change below about -30%
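Human LDH5 (2 nM) was incubated with 0.06 mM NADH and 0.2 mM pyruvate for 5 min at room temperature in Tris pH 7.4. Remaining NADH was coupled through diaphorase/resazurin, and resorufin fluorescence was read at 0 and 20 min.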
D1 PAM: enhances dopamine response at the human D1 receptor; HEK293 TREx D1 cells, calcium flux, dopamine EC20 potentiation; hit rate 0.036% among 360,000; P21728; potentiation, % at 10 µM; in the data active means potentiation above about 30%
Of the large screens only hits and unclear results are named; the others gave an inactive call; ! = not active in a repeat. Shown are actives, neighbours in structure and some others; about 3.6% of the full set was active somewhere. Unless noted, no stated cut-off is given here; in the data, active means activation above about 30%; inactive means the rest.

O=c1c2ccccc2c(-c2cccs2)nn1CC(O)COCc1ccccc1Cl (stereo not given)	none (no result: TRHR enhancer, TRHR agonist, D1 antagonist, D1 ag, D1 PAM)
Cc1cc(C)n(C(=O)c2ccc(NC(=O)CC(C)C)cc2)n1	D1 antagonist -94
Cc1ccc(/C=C(\C#N)C(=O)NC2CCCCC2)o1	none (no result: TRHR enhancer, TRHR agonist, D1 antagonist, D1 ag, D1 PAM)
O=C(CNc1ccc(C(F)(F)F)cc1)NCc1ccc(Cl)cc1	none (no result: TRHR enhancer, TRHR agonist, D1 antagonist, D1 ag, D1 PAM)
Cc1cc(C)cc(NC(=O)Nc2ccc3c(c2)N(C)C(=O)CS3)c1	none (no result: D1 PAM)
Nc1nc(N2CCN(c3ccccn3)CC2)nc2ccccc12	LDHA block -30.4
O=C(NC1CCCCCC1)c1cnn(-c2ccc(F)cc2)c1-n1cccc1	none (no result: TRHR enhancer, TRHR agonist, D1 antagonist, D1 ag, D1 PAM)
CC(C)C1(CCNC(=O)c2cccs2)CCOC(C)(C)C1 (stereo not given)	none
COc1ccc(C2CC3(CC(C)(C)NC(SC)=N3)Oc3cc(O)cc(C)c32)cc1 (stereo not given)	D1 ag 262.7
O=C(Nc1ccccc1N1CCOCC1)c1cc(Br)c(Br)s1	D1 antagonist -31
Cc1cc(OC(C)(C)c2n[nH]c(=S)n2CC(C)C)ccc1Cl	none (no result: TRHR enhancer, TRHR agonist, D1 antagonist, D1 ag, D1 PAM)
COc1ccc(C)cc1NC(=O)CN(C)S(=O)(=O)c1ccc2c(c1)c(=O)n(C)c(=O)n2C	D1 antagonist -30.2!
Cc1ccc(-c2nnc(Nc3ccc(C(N)=O)cc3)c3ccccc23)cc1S(=O)(=O)N1CCCCC1	none
COc1ccc(NCC(=O)Nc2cccc(S(=O)(=O)N3CCCC3)c2)cc1Cl	none (no result: TRHR enhancer, TRHR agonist, D1 antagonist, D1 ag, D1 PAM)
COc1ccc(NC(=O)CN(C)S(=O)(=O)c2ccc3c(c2)c(=O)n(C)c(=O)n3C)cc1	none
CC1=C(C(=O)Nc2ccccc2)C(c2cccs2)n2nc(-c3ccccc3)nc2N1 (stereo not given)	none (no result: TRHR enhancer, TRHR agonist, D1 antagonist, D1 ag, D1 PAM)
Cc1ccc2cc(COC(=O)c3cccc([N+](=O)[O-])c3)c(=O)[nH]c2c1	D1 antagonist -34
COc1ccc(S(=O)(=O)Nc2ccccc2OC)cc1NC(=O)c1cccc(-n2cccc2)c1	none (no result: TRHR enhancer, TRHR agonist, D1 antagonist, D1 ag, D1 PAM)
CCOC(=O)C1CSC(CC(=O)Nc2ccc(OC(F)(F)F)cc2)C(=O)N1 (stereo not given)	D1 antagonist -32
CC(C)COc1ccc(C(=O)Nc2onc3c2CCCC3)cc1	D1 antagonist -45
Cc1nn(Cc2ccccc2Cl)c2sc(C(=O)Nc3ccccc3N3CCOCC3)cc12	D1 antagonist -38
COc1ccc(C)cc1NC(=O)c1cc(S(=O)(=O)NCCC2=CCCCC2)ccc1F	none
Cc1ccc(N/C(N)=N/c2nc(C)cc(C)n2)cc1	D1 antagonist -74
O=C(Nc1nnc(/C=C/c2ccccc2)s1)c1ccco1	TRHR enhancer 34
CCn1c(NC2CCCCC2)nc2ccccc21	D1 antagonist -34
CCC(C)NC(=O)c1ccc(CS(=O)(=O)c2ccc(OC)cc2)o1 (stereo not given)	D1 antagonist -37.8
Cc1ccc2c(C(=O)O)cc(-c3ccccn3)nc2c1C	none (no result: TRHR enhancer, TRHR agonist, D1 antagonist, D1 ag, D1 PAM)
COc1ccc(NCC(=O)N2CCCC2)cc1Cl	D1 antagonist -30
Cc1ccc2c(CN(C)Cc3cccs3)cc(=O)oc2c1C	none (no result: TRHR enhancer, TRHR agonist, D1 antagonist, D1 ag, D1 PAM)
COc1ccccc1NC(=O)N1CCC(Cc2ccccc2)CC1	none (no result: TRHR enhancer, TRHR agonist, D1 antagonist, D1 ag, D1 PAM)
Cc1ccc(N=Cc2sc(O)c3ccccc23)c(C)c1	D1 ag 47.0
O=C(Nc1ccc(F)cc1)Nc1ccc2snnc2c1	D1 antagonist -31, D1 ag 48
Cc1cc(C)n(CCCNC(=O)c2ccco2)n1	D1 antagonist -31
COc1ccccc1/C=C/C(=O)/C=C/c1ccccc1O	D1 antagonist -34
COC(=O)c1ccccc1NC(=O)CCC(=O)N1CCSc2ccccc21	none
O=C(CC(c1ccccc1)c1ccccc1)Nc1ncn[nH]1	D1 antagonist -36
Nc1c(C(=O)Nc2ccc(F)cc2)sc2nc(-c3cccs3)cc(C(F)(F)F)c12	TRHR agonist 100, D1 antagonist -44, D1 ag 265
CCCCn1c(=N)n(CC(=O)C(C)(C)C)c2ccccc21	none
CC(=O)Cn1cnc2sc(-c3ccccc3)cc2c1=O	D1 antagonist -36
CCOc1ccc(Nc2nc(Nc3ccc(OCC)cc3)nc(N3CCOCC3)n2)cc1	TRHR enhancer 35
COC(=O)N(C)CC(=O)NC1CCC(C)CC1 (stereo not given)	none (no result: TRHR enhancer, TRHR agonist, D1 antagonist, D1 ag, D1 PAM)
O=C(Cc1ccc(OC(F)F)cc1)Nc1cccc2cccnc12	none (no result: TRHR enhancer, TRHR agonist, D1 antagonist, D1 ag, D1 PAM)
COc1cc2c(cc1OC)CN(CC(=O)N1N=C(c3cccs3)CC1c1cccs1)CC2 (stereo not given)	none (no result: TRHR enhancer, TRHR agonist, D1 antagonist, D1 ag, D1 PAM)
CC1=CC(=O)C(C(C)C)=C/C1=N/OS(=O)(=O)c1ccccc1	D1 antagonist -31
O=[N+]([O-])c1c(NCCO)cc(N2CCN(Cc3ccc4c(c3)OCO4)CC2)c2nonc12	none
COc1ccc(S(=O)Cc2ccc(C(=O)N3CCN(c4cccc(C)c4C)CC3)o2)cc1 (stereo not given)	D1 antagonist -42!
N#C/C(=C/c1ccc(O)cc1)c1nc(-c2ccc(-c3ccccc3)cc2)cs1	TRHR enhancer 43
COc1ccc(CN2CC(=O)N(c3ccc(C)c(C)c3)C2=S)cc1OC	D1 antagonist -36
CCOC(=O)c1nn(-c2ccc(C)cc2)c(=O)c2c(N)scc12	none
COc1cccc(NC(=O)c2cc(=O)c3cc(C)ccc3o2)c1	none (no result: TRHR enhancer, TRHR agonist, D1 antagonist, D1 ag, D1 PAM)
CC(C)c1ccc(-c2csc(NC(=O)Cn3ncc4ccccc4c3=O)n2)cc1	none (no result: TRHR enhancer, TRHR agonist, D1 antagonist, D1 ag, D1 PAM)
CC1=C(C(=O)Nc2ccccc2)C(c2cccnc2)n2nc(SCc3ccccc3Cl)nc2N1 (stereo not given)	D1 antagonist -35
C=C1CCC2[C@](C)(CO)[C@H](O)CC[C@@]2(C)[C@@H]1/C=C/C1=CCOC1=O (stereo not given in full)	D1 antagonist -66
CCCN(CCC)C(=O)c1cc2c(=O)n3cccc(C)c3nc2s1	D1 antagonist -60!
Cc1nn(-c2ccccc2)c(C)c1/C=C/C(=O)OCC(=O)Nc1ccc(C(N)=O)cc1	none
Cc1ccc(C)c(S(=O)(=O)N2CCN(C(C(=O)NC3CC3)c3ccccc3)CC2)c1 (stereo not given)	none (no result: TRHR enhancer, TRHR agonist, D1 antagonist, D1 ag, D1 PAM)
O=C(Nc1cccc(NC(=O)c2cccc([N+](=O)[O-])c2)n1)c1cccc([N+](=O)[O-])c1	D1 antagonist -33.7
COc1ccc(-n2ncc3c2ncn2nc(Cc4ccccc4)nc32)cc1	D1 antagonist -34
COc1cc2c3nnc(-c4ccc(F)cc4)c-3cn(Cc3ccc(F)cc3)c2cc1OC	D1 antagonist -37
Cc1onc(-c2ccccc2)c1C(=O)NNC(=S)NC(=O)c1ccc(Br)cc1	D1 ag 134
OC1(c2ccc(OC(F)F)cc2)CSC(=Nc2cccnc2)N1C1CC1 (stereo not given)	D1 antagonist -30
